From PubChem BioAssay AID1850 (Southern Research Specialized Biocontainment Screening …, 2009)
Screen size: about 310,000 compounds; about 1,000 (0.32%) were called active. No rule for the calls is given here. These entries were drawn from the full list. Entries with a potency or affinity are not part of this list.

Assay: Inhibition of PhoP regulon, Salmonella typhi GFP reporter cells, confirmation, 4 h (AID 1850);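 also: 0% = induced wells with vehicle and 100% = uninduced wells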
Conditions: Salmonella Typhi PhoP-promoter GFP reporter, fluorescence, at 50 µM, stronger effect = higher value

Structure (SMILES)	inhibition
CCOC(=O)C1CCN(c2cc3c(cc2NC(=O)c2ccccc2F)n(C)c(=O)n3C)CC1	-6.44% (inactive)
CCOC(=O)c1cn(CC2CC2)c2cc(F)c(F)cc2c1=O	-1.36% (inactive)
CCN(CC)CCCNC(=O)c1c(O)c2cc(F)cc3c2n(c1=O)C(C)CC3 (stereo not given)	-12.5% (inactive)
CC1CCc2cc(F)cc3c(O)c(C(=O)NCCN(C)C)c(=O)n1c23 (stereo not given)	-11.2% (inactive)
O=C(O)c1cn(-c2ccc(F)c(F)c2)c2c(F)c(F)c(F)c(F)c2c1=O	-8.9% (inactive)
C[n+]1ccccc1/C=C/c1ccc(F)c(F)c1	-2.41% (inactive)
N#Cc1ccccc1OCC(O)CS(=O)(=O)c1ccccc1 (stereo not given)	8.05% (inactive)
Cc1ccc(NNC(=O)c2cc(C(C)(C)C)nn2Cc2ccccc2)cc1	1.12% (inactive)
Cc1cc(C)cc(NS(=O)(=O)c2csc(C(N)=O)c2)c1	-4.13% (inactive)
N#Cc1c(C(F)(F)F)cc(Cc2ccccc2)nc1SCC(=O)NCC(=O)O	-9.26% (inactive)
Cc1ccc2oc(=O)c3cc(C(=O)NCCCN4CCc5ccccc5C4)sc3c2c1	-1.04% (inactive)
Cc1c(OCC(=O)N[C@@H](Cc2c[nH]c3ccccc23)C(=O)O)ccc2c1oc(=O)c1ccccc12	4.69% (inactive)
CCOC(=O)C1CCCN(C(=O)c2ccc3nc(-c4ccccc4)c(-c4ccccc4)nc3c2)C1 (stereo not given)	5.36% (inactive)
CCCc1nc2sc(C(=O)OCC)c(N)c2c2c1COC(C)(C)C2	0.3% (inactive)
O=C(CSc1nccc(=O)[nH]1)Nc1ccc(Br)c(Cl)c1	4.82% (inactive)
CCN(CC)C(=O)CSc1nc(COc2ccccc2)nc2ccccc12	-0.33% (inactive)
CC[C@H](C)[C@@H](CNC)NC[C@@H](Cc1ccc(O)cc1)NCC(C)(C)C	4.52% (inactive)
CC[C@@H](C)[C@H](CN[C@H](CNC)[C@@H](C)O)NCCc1ccc(OC)cc1	4.36% (inactive)
O=C(O)CCCC(=O)NCCCCc1ccccc1	-10.7% (inactive)
CCCCCSc1cc(O)c(C(CNC)C(C)C)cc1OC (stereo not given)	-3.45% (inactive)
CCCCCSc1cc(OC)c(CCN)cc1OC	15.9% (inactive)
CCCCCCSc1cc(-c2nc3cc(C)ccn3c2NCCCC)ccc1OC	0.7% (inactive)
CCCCCSc1cc(OC)c(CCN(C)C)cc1OC	11.2% (inactive)
CNCCc1ccc(OC)c(OC)c1	10.9% (inactive)

Structure (SMILES)	inhibition
COc1cc2ccc3c(CCN(C)C)cc(OC)c(OC)c3c2cc1OC	13.6% (inactive)
Cc1ccccc1S(=O)Cc1ccc(C(=O)NC2CCN(Cc3ccccc3)CC2)o1 (stereo not given)	-1.02% (inactive)
COCC1CCN(C(=O)C2CCC(=O)N(CCc3cccc(F)c3)C2)CC1 (stereo not given)	-0.82% (inactive)
COc1cc(/C=N/N2CCN(c3ccc(Cl)cc3)CC2)cc(OC)c1OC(C)=O	-1.44% (inactive)
CC(=O)N1CCN(c2ccc(NC(=O)c3cccc(Cl)c3)cc2)CC1	13.2% (inactive)
O=C(CCS(=O)(=O)c1ccc(Cl)cc1)Nc1nc(-c2ccncc2)cs1	-19.9% (inactive)
Cc1ccc(C(=O)CC(=O)c2ccccc2)cc1	2.22% (inactive)
Cc1ccc(C(=O)Nc2ccccc2Sc2ccccc2)cc1	8.29% (inactive)
Cc1cc(Nc2cccc(C(F)(F)F)c2)n2nc(C)nc2n1	2.14% (inactive)
Brc1ccc2c(c1)C(C1=NCCN1)c1ccccc1CS2 (stereo not given)	-3.48% (inactive)
Clc1ccc2c(c1)C(OC1CN3CCC1CC3)c1ccccc1CS2 (stereo not given)	-1.82% (inactive)
COc1ccc(C(=O)NCCCOC(=O)c2ccc(OC)cc2)cc1	-6.57% (inactive)
CCOC(=O)c1sc(=NC(=O)c2ccc(F)cc2)n(C)c1C	0.21% (inactive)
Cc1cc(N2CCC(C)CC2)nc(-c2ccccc2O)n1	-7.47% (inactive)
Cc1cc(N2CCN(C3CCCCC3)CC2)nc2cccc(O)c12	40.7% (inactive)
CN(C)c1ccc(/C=N/NC(=O)c2cccc(C(=O)N/N=C/c3ccc(N(C)C)cc3)n2)cc1	-1.09% (inactive)
COc1ccc(-c2ccc(=O)n(CC(=O)Nc3cccc(O)c3)n2)cc1OC	-4.09% (inactive)
O=c1cc(CN2CCN(C/C=C/c3ccccc3)CC2)c2cc(O)c(-c3ccccc3)cc2o1	1.7% (inactive)
O=c1cc(CN2CCN(C/C=C/c3ccccc3)CC2)c2cc(O)ccc2o1	0.2% (inactive)
COc1cc(C(=O)NCC(=O)OCC(=O)Nc2nnc(-c3ccccc3)o2)cc(OC)c1OC	1.32% (inactive)
Cc1cc(C)n2nc(S(=O)(=O)NC(C)(C)C)nc2n1	-11.7% (inactive)
COc1cccc(NS(=O)(=O)c2nc3nc(C)cc(C)n3n2)c1	5.81% (inactive)
CCOc1cc2[nH]c(=O)n(CCCC(=O)NCc3ccco3)c(=O)c2cc1OCC	-5.99% (inactive)
O=C(CNS(=O)(=O)/C=C/c1ccccc1)OC1CCOC1=O (stereo not given)	-7.99% (inactive)

Structure (SMILES)	inhibition
Cc1cc(C)n(C(C[N+](=O)[O-])c2ccc(Cl)cc2)n1 (stereo not given)	17.4% (inactive)
COc1ccc(C(C[N+](=O)[O-])n2nc(C)cc2C)cc1 (stereo not given)	3.95% (inactive)
O=C(NCCCc1ccncc1)C1CCC(=O)N(Cc2ccc(Cl)cc2)C1 (stereo not given)	2.99% (inactive)
CC(C)(C)NC(=S)NNC(=O)[C@H]1C[C@@H]1c1ccccc1	-2.2% (inactive)
CCCCCOC(=O)Cn1c(=O)oc2ccc(C)cc21	-6.52% (inactive)
CN(C)C(=O)Oc1cccc(OCc2n(C)c3ccccc3[n+]2C)c1	-12.8% (inactive)
Cc1cccc(OCCCCn2c(CO)nc3ccccc32)c1	1.97% (inactive)
CCCCCCCCCCOC(=O)Cn1c(COc2ccccc2)[n+](C)c2ccccc21	0.36% (inactive)
CCCCOC(=O)Cn1c2ccc(OC)cc2c2nc3ccccc3nc21	-14.3% (inactive)
CCCCCOC(=O)Cn1c(=O)oc2ccccc21	4.41% (inactive)
CCCCOC(=O)Cn1c(=N)n(CCC)c2ccccc21	-6.14% (inactive)
CCCCOC(=O)Cn1c(=O)n(CC(=O)OCCCC)c2ccccc21	2.5% (inactive)
C=C(C)Cn1c(SCC(=O)N/N=C/c2ccccc2)nc2ccccc2c1=O	2.73% (inactive)
CCOC(=O)C1CCCN(C(=O)CSc2ccccc2)C1 (stereo not given)	0.88% (inactive)
CC(C)(C)c1cc(NS(=O)(=O)c2cccs2)no1	2.79% (inactive)
CC(C)NC(=O)C1CCCN(S(=O)(=O)c2cccc3nonc23)C1 (stereo not given)	5.72% (inactive)
CSc1cnc2c(N)nc(N(C)C)nc2n1	-2.44% (inactive)
CCOc1cc(NC(=O)C2CC2)c(OCC)cc1NC(=O)CCn1nnc2ccccc21	0.44% (inactive)
CCn1cc(CN2CCC(n3nccc3NC(=O)C3CCCC3)CC2)c(C)n1	-10.6% (inactive)
Brc1ccc(-c2nnc(-c3ccco3)o2)cc1	7.53% (inactive)
CCCCc1n(CC(=O)c2ccc(Cl)cc2)c2ccccc2[n+]1C	0.37% (inactive)
CN(C)C(=O)Oc1ccc(OCc2n(C)c3ccccc3[n+]2C)cc1	-10.3% (inactive)
Cc1nonc1OCCNCc1c(C(=O)N2CCCCCCC2)nc2ccc(Cl)cn12	0.8% (inactive)
Cc1ccc(CN2CC(C(=O)Nc3cc(S(C)(=O)=O)ccc3Cl)CC2=O)cc1 (stereo not given)	-8.57% (inactive)

Structure (SMILES)	inhibition
CC1(C)Cc2cccc(OCC(=O)N3CCN(c4cccc(C(F)(F)F)c4)CC3)c2O1	7.47% (inactive)
Cc1cc(Cl)cc(C)c1OCCNCc1ccccc1	-3.01% (inactive)
Cc1cc(C)c(OCCCNCc2ccccc2)c(Br)c1	13.8% (inactive)
COCCCNCCCCOc1c(Cl)cc(C)cc1Br	1.04% (inactive)
Cc1cc(C)c(OCCNCc2ccccc2)c(C)c1	-8.25% (inactive)
CCn1c(N2CCN(CC(=O)Nc3cccc(C)c3C)CC2)nc2ccccc21	-2.87% (inactive)
Cc1cccc(NC(=O)CCNC(=O)c2ccco2)c1	-1.77% (inactive)
CN(C)c1cnn(-c2ccccc2)c(=O)c1Cl	-7.8% (inactive)
CC(C)(O)CC[C@H](OC(=O)c1ccccc1)[C@](C)(O)[C@H]1CC[C@@]2(O)C3=CC(=O)[C@@H]4C[C@@H](O)[C@H](O)C[C@]4(C)C3CC[C@]12C (stereo not given in full)	4.63% (inactive)
COc1ccc(C(C)NC(=O)Cc2ccc(Br)cc2)cc1 (stereo not given)	3.69% (inactive)
CCOc1ccccc1NC(=O)c1cccc(NC(=O)C(C)C)c1	-6.67% (inactive)
O=C1CC(N2C(=O)/C(=C/C=C/c3ccccc3)SC2=S)C(=O)N1c1ccccc1 (stereo not given)	-6.61% (inactive)
O=C(O)CCN1C(=O)CC(N2C(=O)/C(=C/c3ccc(Cl)cc3)SC2=S)C1=O (stereo not given)	-12.1% (inactive)
Cc1ccc(S(=O)(=O)NNC(=O)c2cnn(-c3ccccc3)c2C(F)(F)F)cc1	-1.38% (inactive)
CC(C)(C)C(=O)Nc1ccccc1-c1nc2ccccc2[nH]c1=O	-6.56% (inactive)
O=C(COc1ccccc1[N+](=O)[O-])Nc1ccc(N2CCN(C(=O)c3cccs3)CC2)cc1	7.91% (inactive)
Cc1cc(C(=O)N/N=C/c2ccc(Br)o2)n[nH]1	-0.33% (inactive)
O=C1C2C3C=CC(C3)C2C(=O)N1CCCCCCN1C(=O)C2C3C=CC(C3)C2C1=O (stereo not given)	7.17% (inactive)
O=C1C=CC(=O)N1Cc1ccccc1	18.2% (inactive)
COc1ccc2nc(-c3ccccc3)nc(C3CCCCC3)c2c1	-28.1% (inactive)
COc1ccc(Cl)cc1NC(=O)CN(C)C(=O)c1cc2c(s1)CCC(C)C2 (stereo not given)	-5.36% (inactive)
Cc1c(CN(C)C)c2c(n1Cc1ccccc1)C(=O)c1ccccc1-2	5.65% (inactive)
Cc1c(CN(C)C)c2c(n1C)C(=O)c1ccc(Br)cc1-2	-10.7% (inactive)
